This note sets out measurements from PMC5540273 (PLoS ONE, 2017).

Each structure is given as a SMILES string.
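Also: KINOMEscan kinase panel screen.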

The test system of the first assay is PIM2. The settings on record: concentration: 1 μM, replicates: in singlicate; n = 1.
With `Cc1cccc(-c2nc(-c3ccc(S(C)(=O)=O)cc3)sc2-c2ccncc2)c1`, the “%Inh” value is 2%.
The same measure, in the same setting: then `Cc1ccc(NC(=O)c2ccnc(N3CCN(C)CC3)c2)cc1-c1ccc(C(=O)NCC2CC2)cc1` [GW775604], with 0%; and `COc1ccc(COc2cc(-n3cnc4ccccc43)sc2C(N)=O)cc1` [GSK1024304], with 0%; and `Fc1ccc(-c2ncn(CCCN3CCOCC3)c2-c2ccccn2)cc1` [SB-211742], with 8%.
The same measure, in the same setting: under `CCCCCc1nc2c(N)ncnc2n1CCCCC` [SKF-97255] stands 5%; under `N#Cc1c(N2CCOCC2)sc(-c2ccn[nH]2)c1-c1ccc(Cl)cc1`, 0%.
The same measure, in the same setting: then `O=C(Nc1cccc(-c2nn3ncccc3c2-c2ccnc(Nc3cccc(C(F)(F)F)c3)n2)c1)c1c(F)cccc1F` [GSK299495], with 0%; and `CC(=O)Nc1ccc(COc2ccc(Nc3ccnc4cc(-c5ccccn5)ccc34)cc2)cc1.Cl` [GW440148], with 0%.
In the case of `c1ccc(-c2cc(-c3c[nH]nc3-c3ccccn3)ccn2)cc1` [GW576604], the “%Inh” value stood at 0%.
Still for that read-out and setting: under `O=C(c1ccc(-c2cc(-c3c[nH]nc3-c3ccccn3)ccn2)cc1)N1CCOCC1` [GW812171] stands 0%; under `Nc1nc(-c2ccc3c(N)n[nH]c3c2)cc(N2CCCC2)n1` [GSK2227430], 0%; under `COc1ccc(Nc2nccc(N3CCC(NC(=O)Nc4cccc(C(C)=O)c4)C3)n2)cc1` (centres unmarked) [GSK1379731], 0%.
On the same count and under the same terms, then `O=C1Cc2cc(Nc3nc(NCc4cccc(S(=O)(=O)C(F)(F)F)c4)ncc3C(F)(F)F)ccc2N1`, with 0%.
The same measure, in the same setting: under `Cc1cccc(Cn2ccn3c(=O)cc(N4CCOCC4)nc23)c1` [GSK2297542] stands 0%; under `O=c1cc(N2CCOCC2)nc2n(Cc3cccc(F)c3)ccn12` [GSK2297430], 0%.
Turning to `Cc1nnc(-c2ccc3occ(-c4ccc(C(C)O)cc4)c3c2)o1` (centres unmarked), the “%Inh” value turned out to be 80%.
Still for that read-out and setting: under `CC(C)(CN)c1nc(-c2ccc(Cl)c(O)c2)c(-c2ccncc2)[nH]1.O=C(O)C(F)(F)F` [SB-477794] stands 0%; under `O=c1cc(N2CCOCC2)nc2n(Cc3cccc4ccccc34)ccn12` [GSK2333389], 0%.
The same measure, in the same setting: then `Fc1ccc(-c2ncn(CCCN3CCOCC3)c2-c2cccnc2)cc1` [SB-211743], with 2%.
Consider `Cc1ccc(C(=O)NCC(N)=O)cc1-n1c(C)cc(OCc2ccc(F)cc2F)c(Br)c1=O`, for which the “%Inh” value was determined as 19%.
The same measure, in the same setting: then `Cn1ccc2ncnc(Oc3ccc(NC(=O)Nc4ccncc4)c(Cl)c3)c21`, with 13%; and `COc1ccc(Nc2ncc(C#N)c(Nc3ccccc3C(N)=O)n2)cc1N1CCN(C)CC1.Cl` [GSK1558669], with 0%; and `COc1ccc(S(=O)(=O)NC2CCN(c3cc(C)nc(Nc4cccc(C#N)c4)n3)CC2)cc1.O=C(O)C(F)(F)F` [GSK1653539], with 0%.
Still for that read-out and setting: under `c1ccc(-c2n[nH]cc2-c2ccnc3ccccc23)nc1` [GW271431] stands 0%; under `NCCNS(=O)(=O)c1ccc(-c2ccnc3[nH]ccc23)cc1` [GSK977617], 0%; under `Nc1nccc(-c2c(-c3ccc(F)cc3)ncn2C2CCN(CC(F)(F)F)CC2)n1` [SB-236560], 0%.
For `COc1cc2ncn(-c3cc(OCc4sccc4Cl)c(C(N)=O)s3)c2cc1OC` [GSK448459], the “%Inh” value stood at 0%.
On the same count and under the same terms, under `O=c1cc(N2CCOCC2)nc2n(Cc3cccc(Cl)c3Cl)c(C3CC3)nn12` [GSK2358994] stands 22%.
The same measure, in the same setting: then `CCc1nc(-c2cccc(C)c2)c(-c2ccnc(NCc3ccccc3)c2)s1`, with 0%; and `CSc1ccc(-c2cc3ncnc(SCC(=O)O)c3s2)cc1`, with 0%.
The same measure, in the same setting: under `COc1ccc(Nc2nccc(N3CCC(NC(=O)Nc4cc(C)ccc4C)C3)n2)cc1` (centres unmarked) [GSK1379741] stands 0%.
On to `CC(C)(C)n1cnc2c(N)ncnc21` [SKF-97359], for which the “%Inh” value is 0%.
On the same count and under the same terms, then `O=C(Nc1n[nH]c2cc(-c3cccc(F)c3)ccc12)C1CC1` [SB-735464], with 0%.
On the same count and under the same terms, then `Cc1c2ccc(N(C)c3ccnc(Nc4cccc(S(N)(=O)=O)c4)n3)cc2nn1Cc1ccccc1.Cl.Cl` [GW787226], with 0%; and `O=C(NCCNc1ccnc(Nc2ccc(F)cc2)n1)c1cc2ccccc2s1` [GSK1379874], with 0%.
Same read-out and setting: under `Cc1cn2c(=O)cc(N3CCOCC3)nc2n1Cc1cccc(Cl)c1Cl` [GSK2334006] stands 0%.

A further assay deals with PIM3. The following applies: concentration: 1 μM, replicates: in singlicate; n = 1.
On to `Cc1cccc(-c2nc(-c3ccc(S(C)(=O)=O)cc3)sc2-c2ccncc2)c1`, for which the “%Inh” value is given as 12%.
The same measure, in the same setting: then `Cc1ccc(NC(=O)c2ccnc(N3CCN(C)CC3)c2)cc1-c1ccc(C(=O)NCC2CC2)cc1` [GW775604], with 4%; and `COc1ccc(COc2cc(-n3cnc4ccccc43)sc2C(N)=O)cc1` [GSK1024304], with 0%; and `Fc1ccc(-c2ncn(CCCN3CCOCC3)c2-c2ccccn2)cc1` [SB-211742], with 0%.
On the same count and under the same terms, then `CCCCCc1nc2c(N)ncnc2n1CCCCC` [SKF-97255], with 7%; and `N#Cc1c(N2CCOCC2)sc(-c2ccn[nH]2)c1-c1ccc(Cl)cc1`, with 16%; and `O=C(Nc1cccc(-c2nn3ncccc3c2-c2ccnc(Nc3cccc(C(F)(F)F)c3)n2)c1)c1c(F)cccc1F` [GSK299495], with 0%.
Consider `CC(=O)Nc1ccc(COc2ccc(Nc3ccnc4cc(-c5ccccn5)ccc34)cc2)cc1.Cl` [GW440148], for which the “%Inh” value was found to be 0%.
As for `c1ccc(-c2cc(-c3c[nH]nc3-c3ccccn3)ccn2)cc1` [GW576604], the “%Inh” value turned out to be 0%.
The same measure, in the same setting: then `O=C(c1ccc(-c2cc(-c3c[nH]nc3-c3ccccn3)ccn2)cc1)N1CCOCC1` [GW812171], with 15%.
Still for that read-out and setting: then `Nc1nc(-c2ccc3c(N)n[nH]c3c2)cc(N2CCCC2)n1` [GSK2227430], with 0%.
Same read-out and setting: then `COc1ccc(Nc2nccc(N3CCC(NC(=O)Nc4cccc(C(C)=O)c4)C3)n2)cc1` (centres unmarked) [GSK1379731], with 0%; and `O=C1Cc2cc(Nc3nc(NCc4cccc(S(=O)(=O)C(F)(F)F)c4)ncc3C(F)(F)F)ccc2N1`, with 6%.
`Cc1cccc(Cn2ccn3c(=O)cc(N4CCOCC4)nc23)c1` [GSK2297542]: the “%Inh” value came out at 13%.
Still for that read-out and setting: under `O=c1cc(N2CCOCC2)nc2n(Cc3cccc(F)c3)ccn12` [GSK2297430] stands 0%; under `Cc1nnc(-c2ccc3occ(-c4ccc(C(C)O)cc4)c3c2)o1` (centres unmarked), 31%.
On the same count and under the same terms, then `CC(C)(CN)c1nc(-c2ccc(Cl)c(O)c2)c(-c2ccncc2)[nH]1.O=C(O)C(F)(F)F` [SB-477794], with 0%; and `O=c1cc(N2CCOCC2)nc2n(Cc3cccc4ccccc34)ccn12` [GSK2333389], with 0%; and `Fc1ccc(-c2ncn(CCCN3CCOCC3)c2-c2cccnc2)cc1` [SB-211743], with 0%.
The same measure, in the same setting: then `Cc1ccc(C(=O)NCC(N)=O)cc1-n1c(C)cc(OCc2ccc(F)cc2F)c(Br)c1=O`, with 17%.
As to `Cn1ccc2ncnc(Oc3ccc(NC(=O)Nc4ccncc4)c(Cl)c3)c21`, the “%Inh” value was determined as 1%.
The same measure, in the same setting: under `COc1ccc(Nc2ncc(C#N)c(Nc3ccccc3C(N)=O)n2)cc1N1CCN(C)CC1.Cl` [GSK1558669] stands 93.3%; under `COc1ccc(S(=O)(=O)NC2CCN(c3cc(C)nc(Nc4cccc(C#N)c4)n3)CC2)cc1.O=C(O)C(F)(F)F` [GSK1653539], 0%; under `c1ccc(-c2n[nH]cc2-c2ccnc3ccccc23)nc1` [GW271431], 3%.
Same read-out and setting: then `Nc1nccc(-c2c(-c3ccc(F)cc3)ncn2C2CCN(CC(F)(F)F)CC2)n1` [SB-236560], with 0%; and `COc1cc2ncn(-c3cc(OCc4sccc4Cl)c(C(N)=O)s3)c2cc1OC` [GSK448459], with 0%; and `O=c1cc(N2CCOCC2)nc2n(Cc3cccc(Cl)c3Cl)c(C3CC3)nn12` [GSK2358994], with 0%.
Same read-out and setting: under `CCc1nc(-c2cccc(C)c2)c(-c2ccnc(NCc3ccccc3)c2)s1` stands 25%.
As to `CSc1ccc(-c2cc3ncnc(SCC(=O)O)c3s2)cc1`, the “%Inh” value is recorded as 0%.
Same read-out and setting: under `COc1ccc(Nc2nccc(N3CCC(NC(=O)Nc4cc(C)ccc4C)C3)n2)cc1` (centres unmarked) [GSK1379741] stands 0%.
Same read-out and setting: then `CC(C)(C)n1cnc2c(N)ncnc21` [SKF-97359], with 0%; and `O=C(Nc1n[nH]c2cc(-c3cccc(F)c3)ccc12)C1CC1` [SB-735464], with 4%.
In the case of `Cc1c2ccc(N(C)c3ccnc(Nc4cccc(S(N)(=O)=O)c4)n3)cc2nn1Cc1ccccc1.Cl.Cl` [GW787226], the “%Inh” value is 0%.
The same measure, in the same setting: under `O=C(NCCNc1ccnc(Nc2ccc(F)cc2)n1)c1cc2ccccc2s1` [GSK1379874] stands 0%; under `Cc1cn2c(=O)cc(N3CCOCC3)nc2n1Cc1cccc(Cl)c1Cl` [GSK2334006], 0%.
